Results taken from PubChem BioAssay (EPA / NIEHS).
Where “and” joins values, the source holds several entries; their conditions need not be identical. Equal values may be shown once. Results filed as inconclusive are left out. The source holds several records for some structures; these can differ, active in one and inactive in another. Calls of active or inactive are those of the source. Rule for the calls: active = hit-call score of the fitted dose curve at least 0.9, where 1 is the maximum; inconclusive = response in the unintended direction; inactive = score below 0.9.

What was measured:
[1] = target: bovine Estrogen Receptor (ER), ESR1 (gene 407238) (UniProt P49884); experiment: NVS_NR_bER: NovaScreen (NVS) Nuclear Receptor Binding Assay for bovine Estrogen Receptor (ER) (AID 2283345);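 note: actives lower the bound radioligand count which means they displace the ER ligand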
bovine Estrogen Receptor (ER), ESR1 (gene 407238), sequence (P49884 whole entry, looked up): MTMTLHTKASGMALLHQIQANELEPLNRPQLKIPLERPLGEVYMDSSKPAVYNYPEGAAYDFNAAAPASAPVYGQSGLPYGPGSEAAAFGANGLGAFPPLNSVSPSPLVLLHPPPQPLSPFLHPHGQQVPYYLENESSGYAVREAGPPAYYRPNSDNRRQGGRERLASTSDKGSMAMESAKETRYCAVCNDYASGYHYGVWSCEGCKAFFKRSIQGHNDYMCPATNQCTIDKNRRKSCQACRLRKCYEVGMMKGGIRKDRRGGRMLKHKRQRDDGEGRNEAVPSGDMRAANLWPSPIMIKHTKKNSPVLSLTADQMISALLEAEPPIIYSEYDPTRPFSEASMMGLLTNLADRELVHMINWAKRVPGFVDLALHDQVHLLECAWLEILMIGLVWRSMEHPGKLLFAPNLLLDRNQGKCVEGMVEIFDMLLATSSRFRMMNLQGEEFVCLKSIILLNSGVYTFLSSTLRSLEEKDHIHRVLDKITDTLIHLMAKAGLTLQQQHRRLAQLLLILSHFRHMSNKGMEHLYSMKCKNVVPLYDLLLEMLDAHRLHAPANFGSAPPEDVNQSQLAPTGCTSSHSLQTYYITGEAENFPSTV
Procedure, shortened: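 Bovine uterine membranes; tritiated or iodinated radioligand; competitive displacement; 18 h; scintillation read; DMSO negative control; 25 uM duplicates, then concentration series for actives.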

[2] = target: chimpanzee Androgen Receptor (AR), AR (gene 747460) (UniProt O97775); experiment: NVS_NR_cAR: NovaScreen (NVS) Nuclear Receptor Binding Assay for chimpanzee Androgen Receptor (AR) (AID 2283346);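 note: radioligand displacement from AR measured by scintillation counting in a cell-free assay; a loss of bound radioligand signal versus DMSO counts as binding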
chimpanzee Androgen Receptor (AR), AR (gene 747460), sequence (O97775 whole entry, looked up): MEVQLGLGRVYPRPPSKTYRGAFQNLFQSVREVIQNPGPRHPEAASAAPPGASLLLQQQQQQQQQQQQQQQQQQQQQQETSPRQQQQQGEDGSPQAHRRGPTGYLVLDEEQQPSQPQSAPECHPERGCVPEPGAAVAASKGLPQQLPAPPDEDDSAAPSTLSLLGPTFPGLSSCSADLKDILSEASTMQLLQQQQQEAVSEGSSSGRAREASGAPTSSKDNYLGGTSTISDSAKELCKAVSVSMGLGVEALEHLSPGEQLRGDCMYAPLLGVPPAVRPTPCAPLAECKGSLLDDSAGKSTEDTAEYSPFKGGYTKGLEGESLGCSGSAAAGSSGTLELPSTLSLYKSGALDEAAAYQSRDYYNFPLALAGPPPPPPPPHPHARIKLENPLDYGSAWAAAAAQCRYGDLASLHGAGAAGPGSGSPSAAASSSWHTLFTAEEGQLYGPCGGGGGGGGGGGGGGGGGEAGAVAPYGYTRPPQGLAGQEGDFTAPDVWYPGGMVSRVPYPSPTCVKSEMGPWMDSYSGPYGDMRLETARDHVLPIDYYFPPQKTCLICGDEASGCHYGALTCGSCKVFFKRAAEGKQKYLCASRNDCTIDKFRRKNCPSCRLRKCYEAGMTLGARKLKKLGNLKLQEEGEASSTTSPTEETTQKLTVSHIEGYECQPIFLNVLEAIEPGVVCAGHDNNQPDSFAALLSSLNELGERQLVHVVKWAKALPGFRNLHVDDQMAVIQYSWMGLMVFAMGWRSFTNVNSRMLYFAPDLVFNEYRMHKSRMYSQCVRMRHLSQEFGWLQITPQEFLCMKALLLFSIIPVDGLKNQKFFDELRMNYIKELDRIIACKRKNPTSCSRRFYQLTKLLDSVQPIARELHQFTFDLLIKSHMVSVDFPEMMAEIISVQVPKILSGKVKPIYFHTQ
Procedure, shortened: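 Radioligand binding to chimpanzee AR expressed in Sf9/Sf21 cells, cell-free, measured 72 h after dosing by lysate-based scintillation counting. Loss of signal vs DMSO; initial duplicate screen at 25 uM, actives retested in concentration series.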

[3] = target: Estrogen receptor (Homo sapiens) (UniProt P03372); experiment: NVS_NR_hER: NovaScreen (NVS) Nuclear Receptor Binding Assay for human Estrogen Receptor (ER) (AID 2283348)
Estrogen receptor (Homo sapiens), sequence (P03372 whole entry, looked up, the tested form may be a part): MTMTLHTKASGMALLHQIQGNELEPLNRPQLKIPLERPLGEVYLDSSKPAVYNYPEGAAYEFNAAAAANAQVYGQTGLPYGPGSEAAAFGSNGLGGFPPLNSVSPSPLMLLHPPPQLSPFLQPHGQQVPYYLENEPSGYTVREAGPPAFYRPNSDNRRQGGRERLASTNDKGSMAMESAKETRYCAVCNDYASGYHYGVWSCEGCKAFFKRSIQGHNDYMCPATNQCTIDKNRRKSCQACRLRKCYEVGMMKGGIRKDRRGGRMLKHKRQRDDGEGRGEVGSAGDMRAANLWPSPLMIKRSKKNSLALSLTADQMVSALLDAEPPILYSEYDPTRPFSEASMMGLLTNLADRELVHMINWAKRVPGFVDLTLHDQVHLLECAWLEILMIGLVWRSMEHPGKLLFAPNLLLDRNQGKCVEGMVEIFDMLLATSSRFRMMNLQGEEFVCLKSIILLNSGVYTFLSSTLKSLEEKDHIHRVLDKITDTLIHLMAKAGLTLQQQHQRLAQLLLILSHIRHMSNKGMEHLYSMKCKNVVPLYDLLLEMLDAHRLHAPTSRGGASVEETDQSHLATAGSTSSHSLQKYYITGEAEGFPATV
Procedure, shortened: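 MCF7-derived receptor extract, radiolabelled ligand, competitive displacement. Read: scintillation counts at 18 h. DMSO = negative control/baseline. Primary 25 uM duplicate; follow-up concentration–response.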

[4] = target: Estrogen receptor (Homo sapiens) (UniProt P03372); experiment: OT_ER_ERaERa_1440: Odyssey Thera (OT) 24-hour HEK293T Protein-Complementation Assay for Estrogen Receptor-alpha/-alpha Homodimer (AID 2283349);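 note: hits raise fluorescence above DMSO for agonists and antagonists alike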
Procedure, shortened: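 Cells (HEK293T) carrying the fragment-tagged ERα LBD (aa 310-547) pair are treated with chemical for 24 hours. Nuclear and/or cytoplasmic fluorescence is then quantified on a laser scanning cytometer. Activity is scored as signal gain against DMSO.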

[5] = target: Estrogen receptor (Homo sapiens) (UniProt P03372); experiment: OT_ER_ERaERa_0480: Odyssey Thera (OT) 8-hour HEK293T Protein-Complementation Assay for Estrogen Receptor-alpha/-alpha Homodimer (AID 2283351);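 note: rise in fluorescence from reassembled reporter fragments on ERα LBD homodimer in nucleus or whole cell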
Procedure, shortened: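 Read-out: fluorescence intensity rise relative to DMSO, nuclear for agonists, nuclear plus cytoplasmic for antagonists. Construct is the ERα LBD (aa 310-547) homodimer fragment-complementation pair, stably expressed in HEK293T; exposure 8 h.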

[6] = test system: NCBI gene 100848466; experiment: NVS_NR_bPR: NovaScreen (NVS) Nuclear Receptor Binding Assay for bovine Progextron Receptor (PR) (AID 2283343)
Procedure, shortened: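 Scintillation counts of bound radioligand were read 18 hours after chemical addition to membranes extracted from bovine uterus. Displacement was scored as loss of signal relative to DMSO controls. Screening began at 25 uM in duplicate.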

[7] = target: Estrogen receptor beta (Homo sapiens) (UniProt Q92731); experiment: OT_ER_ERbERb_0480: Odyssey Thera (OT) 8-hour HEK293T Protein-Complementation Assay for Estrogen Receptor-beta/-beta Homodimer (AID 2283357);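 note: active means signal gain over DMSO baseline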
Estrogen receptor beta (Homo sapiens), sequence (Q92731 whole entry, looked up, the tested form may be a part): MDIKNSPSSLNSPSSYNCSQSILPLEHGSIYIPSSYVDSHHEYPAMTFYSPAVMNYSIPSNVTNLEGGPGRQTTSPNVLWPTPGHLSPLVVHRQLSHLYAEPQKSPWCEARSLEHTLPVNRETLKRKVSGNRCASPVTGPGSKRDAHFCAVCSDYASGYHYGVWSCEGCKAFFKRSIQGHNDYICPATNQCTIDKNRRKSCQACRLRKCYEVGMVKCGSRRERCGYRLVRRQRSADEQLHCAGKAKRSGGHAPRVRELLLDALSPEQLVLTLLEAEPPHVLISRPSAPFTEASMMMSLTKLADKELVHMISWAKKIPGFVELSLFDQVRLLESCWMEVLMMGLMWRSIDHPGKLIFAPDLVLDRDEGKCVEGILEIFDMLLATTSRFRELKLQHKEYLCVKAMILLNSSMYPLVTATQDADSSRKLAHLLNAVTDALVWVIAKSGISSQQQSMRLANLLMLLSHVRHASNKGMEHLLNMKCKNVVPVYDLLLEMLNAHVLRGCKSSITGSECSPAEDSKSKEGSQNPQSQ
Procedure, shortened: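 Homodimerization of ER-beta LBD measured by protein-fragment complementation in HEK293T; 8 h dosing; fixed, Draq5 counterstain; fluorescence intensity gain over DMSO baseline, positive fitting direction; laser scanning cytometry.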

[8] = target: PGR (gene 5241) (UniProt P06401); experiment: NVS_NR_hPR: NovaScreen (NVS) Nuclear Receptor Binding Assay for human Progestron Receptor (PR) (AID 2283360);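 note: active means loss of bound radioligand signal versus DMSO baseline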
Procedure, shortened: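 Competitive displacement of a labelled radioligand from T47D-derived receptor protein is measured in a cell-free format. Initial testing uses 25 uM in duplicate, with positive and negative controls on every plate.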

[9] = target: Estrogen receptor (Homo sapiens) + Estrogen receptor beta (Homo sapiens) (UniProt P03372+Q92731); experiment: OT_ER_ERaERb_1440: Odyssey Thera (OT) 24-hour HEK293T Protein-Complementation Assay for Estrogen Receptor-alpha/-beta Homodimer (AID 2283356);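 note: heteromer of ER alpha and ER beta binding domains; hits raise reporter fluorescence and both agonists and antagonists give an increase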
Estrogen receptor (Homo sapiens) + Estrogen receptor beta (Homo sapiens), sequence (P03372 whole entry, looked up, the tested form may be a part): as the sequence (P03372 whole entry, looked up, the tested form may be a part) above
Estrogen receptor (Homo sapiens) + Estrogen receptor beta (Homo sapiens), sequence (Q92731 whole entry, looked up, the tested form may be a part): as the sequence (Q92731 whole entry, looked up, the tested form may be a part) above
Procedure, shortened: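 24 h exposure; HEK293T PCA cells with ERα/ERβ LBD fragments; signal rise in nuclear or whole-cell fluorescence over vehicle.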

[10] = target: human Constitutive Androstane Receptor (CAR), NR1I3 (gene 9970) (UniProt Q14994); experiment: NVS_NR_hCAR_Antagonist: NovaScreen (NVS) Nuclear Receptor Binding Assay for human Constitutive Androstane Receptor Antagonism (CAR) (AID 2283344)
human Constitutive Androstane Receptor (CAR), NR1I3 (gene 9970), sequence (Q14994 whole entry, looked up): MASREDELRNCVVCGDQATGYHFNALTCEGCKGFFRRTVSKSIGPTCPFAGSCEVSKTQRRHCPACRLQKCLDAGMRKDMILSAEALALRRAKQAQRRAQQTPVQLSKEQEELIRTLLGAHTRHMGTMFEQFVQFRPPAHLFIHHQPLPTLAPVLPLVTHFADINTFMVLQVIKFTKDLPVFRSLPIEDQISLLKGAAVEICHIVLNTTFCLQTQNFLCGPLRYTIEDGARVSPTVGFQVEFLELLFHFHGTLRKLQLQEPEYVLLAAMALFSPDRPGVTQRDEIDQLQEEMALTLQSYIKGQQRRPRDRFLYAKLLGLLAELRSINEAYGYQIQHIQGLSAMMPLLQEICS
Procedure, shortened: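 Single 25 uM duplicate primary screen, with concentration-series follow-up on actives. Cell-free binding format run in antagonist mode, TR-FRET signal taken 1 h post-dose; activity is signal loss relative to DMSO.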

[11] = target: Androgen Receptor/SRC-1 Co-activator, AR (gene 367) (UniProt P10275); experiment: OT_AR_ARSRC1_0960: Odyssey Thera (OT) 16-hour HEK293T Protein-Complementation Assay for Androgen Receptor/SRC-1 Co-activator (AID 2283353);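 note: actives raise the signal above DMSO so potency reflects increased AR and SRC-1 complex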
Procedure, shortened: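 Readout: 488 nm nuclear-to-cytoplasmic fluorescence ratio from imaging of at least 400 cells per image, 16 h post-dose. Reporter is Venus YFP complementation between AR and SRC-1 fusions, stably expressed in HEK293T; activity scored upward relative to DMSO.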

[12] = target: Androgen Receptor/SRC-1 Co-activator, AR (gene 367) (UniProt P10275); experiment: OT_AR_ARSRC1_0480: Odyssey Thera (OT) 8-hour HEK293T Protein-Complementation Assay for Androgen Receptor/SRC-1 Co-activator (AID 2283354);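 note: hits raise the complementation signal above DMSO so AC50 marks enhancers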
Procedure, shortened: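 Split-Venus PCA, stable HEK293T, AR/SRC-1 fusions; 8 h exposure. Readout: 488nm N/C fluorescence ratio, ≥400 cells/image; fitted upward vs DMSO baseline.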

[13] = target: human Peroxisome Proliferator-activated Receptor alpha (PPARa), PPARA (gene 5465) (UniProt Q07869); experiment: NVS_NR_hPPARa: NovaScreen (NVS) Nuclear Receptor Binding Assay for human Peroxisome Proliferator-activated Receptor alpha (PPARa) (AID 2283359);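 note: activity means loss of TR-FRET signal versus DMSO baseline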
human Peroxisome Proliferator-activated Receptor alpha (PPARa), PPARA (gene 5465), sequence (Q07869 whole entry, looked up): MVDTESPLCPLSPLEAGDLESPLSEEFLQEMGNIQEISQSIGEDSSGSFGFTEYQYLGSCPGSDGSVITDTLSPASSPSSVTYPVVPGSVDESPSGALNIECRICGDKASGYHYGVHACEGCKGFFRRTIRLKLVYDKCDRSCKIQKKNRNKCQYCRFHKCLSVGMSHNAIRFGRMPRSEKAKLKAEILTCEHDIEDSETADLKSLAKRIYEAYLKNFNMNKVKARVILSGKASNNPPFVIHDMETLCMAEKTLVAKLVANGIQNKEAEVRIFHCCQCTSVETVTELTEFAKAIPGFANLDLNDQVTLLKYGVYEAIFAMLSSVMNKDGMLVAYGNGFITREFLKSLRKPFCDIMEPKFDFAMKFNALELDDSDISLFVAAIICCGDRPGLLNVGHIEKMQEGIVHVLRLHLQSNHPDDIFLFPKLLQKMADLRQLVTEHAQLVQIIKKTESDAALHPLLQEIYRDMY
Procedure, shortened: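 TR-FRET signal measured at 1 h post-dosing; loss-of-signal versus DMSO negative control taken as activity. Extracted gene-protein, cell-free format. Initial single-point duplicates at 25 uM, then concentration-response retests.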

[14] = target: Retinoic acid receptor alpha (Homo sapiens) (UniProt P10276); experiment: NVS_NR_hRAR_Antagonist: NovaScreen (NVS) Nuclear Receptor Binding Assay for human Retinoic Acid Alpha Receptor Antagonism (RAR) (AID 2283358)
Procedure, shortened: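 Read-out: time-resolved FRET binding signal, 2 h post-dose, cell-free extracted protein. Antagonism scored as signal loss versus DMSO negative control. Primary single-concentration screen at 25 uM in duplicate; concentration series for actives.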

Measured: AC50

CCC[CH2][Sn]([CH2]CCC)([CH2]CCC)[O]C(=O)c1ccccc1
inactive: [1] | [4] | [5]
active: [2] 9.94 µM | [3] 2.94 µM

C(=NC1CCCCC1)=NC1CCCCC1
inactive: [1]

C[C@]12CCC(=O)C[C@@H]1CC[C@@H]1[C@@H]2CC[C@]2(C)[C@@H](O)CC[C@@H]12
inactive: [6] | [7]
active: [7] 6.23 µM and 10.7 µM and 5.44 µM | [8] 0.366 µM

CCOP(=S)(OCC)SCSP(=S)(OCC)OCC
inactive: [1] | [3] | [4]
active: [5] 6.96 µM | [9] 9.13 µM | [7] 14.7 µM

Cc1ccccc1N
inactive: [10]

COP(=S)(OC)Oc1ccc(Sc2ccc(OP(=S)(OC)OC)cc2)cc1
active: [3] 1.73 µM | [9] 48.4 µM | [13] 12.7 µM
inactive: [1] | [2] | [4] | [5] | [11] | [12] | [7]

Clc1ccc(C2(Cn3cncn3)CC(Br)CO2)c(Cl)c1 (stereo not given)
inactive: [1] | [3] | [4] | [5] | [7]
active: [2] 7.36 µM | [9] 56.4 µM

Clc1ccc(COC(Cn2ccnc2)c2ccc(Cl)cc2Cl)cc1 (stereo not given)
inactive: [4] | [5] | [7]
active: [1] 0.7 µM | [2] 9.28 µM | [9] 11.8 µM | [14] 16.2 µM | [13] 39.8 µM

C[C@]12CC[C@H](O)CC1=CC[C@@H]1[C@@H]2CC[C@]2(C)C(=O)CC[C@@H]12
active: [1] 3.16 µM | [2] 1.88 µM | [7] 3.91 µM
